Results reported in PubChem BioAssay (NCI).
Compounds without any hit were thinned out: in the full panel of roughly 79,000, 15% have a hit. Cut-off read from the data, not from the text of the source: active = growth inhibition above about 70%; inactive = the rest.

What was measured:
[1] = NCI Yeast Anticancer Drug Screen. Data for the rad50 strain (AID 155);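 note: 0% = growth of vehicle-only cultures of the same strain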; conditions: S. cerevisiae rad50 strain growth inhibition; at 50.0 µM; active compounds read high
In short: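 DNA repair mutant yeast, compound exposure, growth read-out; inhibition is taken relative to vehicle.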

[2] = NCI Yeast Anticancer Drug Screen. Data for the mec2-1 strain (AID 157); conditions: S. cerevisiae mec2-1 strain, at 50.0 µM, active compounds read high
In short: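 Readout is yeast growth inhibition, normalised to vehicle-treated controls, in the mec2-1 strain exposed to compound.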

[3] = NCI Yeast Anticancer Drug Screen. Data for the sgs1 mgt1 strain (AID 161);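 note: 0% = growth of cultures given vehicle only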; conditions: S. cerevisiae sgs1 mgt1 strain, at 50.0 µM, active compounds read high
In short: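 Percent growth inhibition was derived by comparing compound-exposed mutant yeast with vehicle-exposed cultures. The strain carries alterations in DNA damage repair.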

[4] = NCI Yeast Anticancer Drug Screen. Data for the cln2 rad14 strain (AID 165);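 note: 0% = growth equal to vehicle treated cultures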; conditions: S. cerevisiae cln2 rad14 strain, at 50.0 µM, active compounds read high
In short: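 Relative to vehicle controls, growth inhibition of compound-treated cln2 rad14 yeast was recorded.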

[5] = NCI Yeast Anticancer Drug Screen. Data for the bub3 strain (AID 167); conditions: S. cerevisiae bub3 mutant strain, at 50.0 µM, active compounds read high
In short: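 In this screen, a yeast mutant lacking normal mitotic checkpoint function is challenged with compound. Relative growth versus vehicle gives the inhibition value.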

[6] = NCI Yeast Anticancer Drug Screen. Data for the mlh1 rad18 strain (AID 175); conditions: S. cerevisiae mlh1 rad18 strain growth inhibition; at 50.0 µM; active compounds read high
In short: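 Test agents were incubated with a yeast strain of defined genotype (DNA damage repair defect). Inhibition of growth was derived by comparison with vehicle-exposed cultures.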

Measured: growth inhibition

Cc1ccc(S(=O)(=O)C(c2ccccc2)C(Br)C(=O)c2ccccc2)cc1 (stereo unspecified)
inactive: [1] -0.25% | [2] 0.35% | [3] 18.2% | [4] 7.3% | [5] 1.55% | [6] -8.4%

O=C(O)C#Cc1ccc(Cl)cc1
inactive: [1] -20.1% | [2] -23.8% | [3] -17.6% | [4] -9.05% | [5] -24.4% | [6] -13.6%

CCNc1nc2c(=O)n(C)c(=O)n(C)c2s1
inactive: [1] -31% | [2] -26.2% | [3] -4.05% | [4] -6.2% | [5] -10.6% | [6] -5.65%

CCCc1ccc(N)cc1
inactive: [1] 3.25% | [2] -38.4% | [3] -9.1% | [4] -18.1% | [5] -24.4% | [6] -15.7%

CCOCC/C(C(=O)O)=C(\CC)C(=O)O
inactive: [1] 9.15% | [2] 2.55% | [3] 0% | [4] 8.7% | [5] -22.8% | [6] 9.05%

CC(=O)CC(=O)N1CCC(C)CC1
inactive: [1] 20.4% | [2] -24.9% | [3] -16.4% | [4] 27.6% | [5] -14.1% | [6] -10.2%

COc1ccc(CCO)cc1
inactive: [1] 0.55% | [2] -36% | [3] -15.9% | [4] -10.2% | [5] -31.1% | [6] -33.2%

CSc1nc(NC2OC(COC(C)=O)C(OC(C)=O)C(OC(C)=O)C2OC(C)=O)c2c(n1)OCC2=O (stereo unspecified)
inactive: [1] 2.65% | [2] -13.7% | [3] -38% | [4] 28.2% | [5] 30.9% | [6] 18.1%

Nc1nc(N)c2cc(S(=O)(=O)c3ccccc3)ccc2n1
inactive: [1] 26.1% | [2] 8.7% | [3] -8.9% | [4] -4.55% | [5] -26.1% | [6] -40.5%

COc1cc(C(C)=O)cc(OCc2ccccc2)c1OC
inactive: [1] -2.85% | [2] 15.7% | [3] 18.2% | [4] -13.1% | [5] 15.4% | [6] 7.25%

CNc1ccc(Cl)cc1S(=O)(=O)c1ccccc1[N+](=O)[O-]
inactive: [1] 3.2% | [2] 16.4% | [3] 24.8% | [4] 23.3% | [5] 5.65% | [6] -7.05%

O=C(O)/C=C/S(=O)(=O)Cc1ccccc1
inactive: [1] 8.7% | [2] -6.4% | [3] 2.7% | [4] -27.3% | [5] 7.5% | [6] 6.75%

O=C(Nc1ccc(CSc2ccc(Cl)cc2)o1)N1CCOCC1
inactive: [1] 15.7% | [2] 8% | [3] 40.8% | [4] 20.9% | [5] 38.4% | [6] 25.4%

CC(C)=NOC(C)C(=O)O (stereo unspecified)
inactive: [1] -11.9% | [2] 18.2% | [3] -24.4% | [4] 10.2% | [5] -0.9% | [6] -3.15%

CCCCCCCCCCCCCCCCC1Cc2ccccc2C1
inactive: [1] -12.6% | [2] 8% | [3] -12.8% | [4] -12.1% | [5] -4.15% | [6] -7.6%

C[n+]1c(C2(O)CCCCCCCCCCC2)sc2ccccc21
inactive: [1] 3.8% | [2] 10.1% | [3] 1.5% | [4] -11.3% | [5] 1.4% | [6] 34.4%

CSc1nc(=S)c2[nH]c(=S)[nH]c2[nH]1
inactive: [1] -1.2% | [2] 11.4% | [3] -6.5% | [4] -35.9% | [5] 21.5% | [6] 4.05%

O=S(=O)(O)c1cc(N=Nc2cc(S(=O)(=O)O)c3ccccc3c2O)ccc1/C=C/c1ccc(N=Nc2cc(S(=O)(=O)O)c3ccccc3c2O)cc1S(=O)(=O)O
inactive: [1] 34% | [2] 36% | [3] 17.6% | [4] 13.7% | [5] 45.9% | [6] 42.6%

CCOC(=O)CCC(NC(=O)c1ccc(Nc2nc3ccccc3nc2-c2cccs2)cc1)C(=O)OCC (stereo unspecified)
inactive: [1] 7.1% | [2] 4.3% | [3] 20.1% | [4] 14.8% | [5] 9.2% | [6] -34.7%

O=C(/C=C/C=C/c1ccc2c(c1)OCO2)N1CCCCC1
inactive: [1] -1.5% | [2] -26.4% | [3] 12.1% | [4] -22.6% | [5] 5.45% | [6] -22.7%

OCCCCCCO
inactive: [1] -2.55% | [2] -15.6% | [3] 16.1% | [4] -16.7% | [5] 4.3% | [6] 12.3%

O=[N+]([O-])C1=C(c2ccccc2)SC(Br)=C(c2ccccc2)S1
inactive: [1] -1.2% | [2] 9.7% | [3] 3.2% | [4] -0.6% | [5] 3.35% | [6] 7.65%

COc1cc(C)n2nnnc2n1
inactive: [1] 9.5% | [2] -6.2% | [3] 0.2% | [4] -15.8% | [5] 1.3% | [6] -9.4%

O=C(c1ccc(F)cc1)C1CCC1
inactive: [1] 16.3% | [2] -22.7% | [3] 16.6% | [4] 18.1% | [5] 18.6% | [6] 22.1%

CCOC(=O)Cn1c(=O)n(C)c(=O)c2[nH]cnc21
inactive: [1] 28.7% | [2] -27.1% | [3] 17.4% | [4] 15.1% | [5] 22.5% | [6] 28.5%

CC1=CC(=O)c2cccc(NC3=NCCO3)c21
inactive: [1] -31.3% | [2] -20.8% | [3] -2.95% | [4] -28.9% | [5] -2% | [6] -29.2%

O=C(O)c1ccc2c3ccc(C(=O)O)c4c(C(=O)O)ccc(c5ccc(C(=O)O)c1c25)c43
inactive: [1] -21.1% | [2] -33.5% | [3] -17.5% | [4] -0.25% | [5] -19.6% | [6] -19.1%

Clc1nc(N2CCOCC2)nc(N2CCOCC2)n1
inactive: [1] -9.5% | [2] -21.1% | [3] -3.2% | [4] -32.1% | [5] 7.7% | [6] -5.65%

O=NN(CCCl)C(=O)NC1CCC(CC(=O)O)CC1 (stereo unspecified)
inactive: [1] 19.1% | [2] 6.1% | [3] -9.25% | [4] -8.7% | [5] 2.9% | [6] -6.85%

CC1NC(C)c2ccc3ccccc3c2O1 (stereo unspecified)
inactive: [1] -4.85% | [2] -12.7% | [3] -25.1% | [4] -9.35% | [5] -11.2% | [6] -6.15%

O=C(Nc1ccc(Cl)c([N+](=O)[O-])c1)Oc1ccc2ccccc2c1
inactive: [1] 14.6% | [2] 3% | [3] 8.15% | [4] 11.9% | [5] 23.4% | [6] 10.7%

Cc1ccc(NC(=O)/C=C/c2ccccc2)cc1Cl
inactive: [1] 2% | [2] 14.2% | [3] 8.15% | [4] -5.5% | [5] 27.4% | [6] 16.1%

COc1ccc(N=C2C(=Nc3ccc(OC)cc3)N(c3ccccc3[N+](=O)[O-])C(=S)N2c2ccc(OC)cc2)cc1
inactive: [1] 3.6% | [2] -24% | [3] 10.7% | [4] -49.5% | [5] -1.35% | [6] -10.9%

c1ccc2cc(N=Nc3cccc4ccccc34)ccc2c1
inactive: [1] -10.5% | [2] -17.9% | [3] 1.15% | [4] -19% | [5] 1.1% | [6] -7.75%

CC(=O)OCC1OC(n2cc([N+](=O)[O-])c(=O)[nH]c2=O)C(OC(C)=O)C(OC(C)=O)C1OC(C)=O (stereo unspecified)
inactive: [1] -12.8% | [2] 9.9% | [3] -8.65% | [4] -20% | [5] 12.8% | [6] -35.1%

CC(C)S(=O)(=O)C(C)C
inactive: [1] 5.1% | [2] 0.35% | [3] -8.65% | [4] 11.7% | [5] -13.6% | [6] -5.85%

O=C(COc1ccc(Cl)cc1)Nc1ccccc1Br
inactive: [1] 11% | [2] 12.1% | [3] 7.35% | [4] 9% | [5] 33.7% | [6] -4.55%

NCCCOCCN1CCN(c2ccccc2)CC1
inactive: [1] -0.75% | [2] -27.2% | [3] 0.75% | [4] -39.5% | [5] 2.95% | [6] 7.25%

Fc1ccc2cc3cccc[n+]3cc2c1
inactive: [1] 27.1% | [2] 7.05% | [3] 32.4% | [4] 14.4% | [5] 10.1% | [6] 2.35%

O=S1C2CCC(Br)C1CCC2Br (stereo unspecified)
inactive: [1] 7.95% | [2] -6.15% | [3] 23.1% | [4] -5.35% | [5] 5.5% | [6] 12.4%

Cc1ccc2cccc([N+](=O)[O-])c2n1
inactive: [1] 15.8% | [2] -23.5% | [3] 3.75% | [4] 27.4% | [5] 1.2% | [6] 14.3%
